Source: PubChem BioAssay AID1159580 (chemical genetic matrix, 2015)
Among all 5,500 compounds or so, about 2,000 (36%) were called active. Another 18% or so got no clear call; they are omitted. No stated cut-off is given here; in the data, active means normalized growth mostly below about 0.91 (no sharp cut-off); inconclusive means no clear call, values can overlap the other calls; inactive means mostly above about 0.92. The list shows a part of the results.

Assay: chemical genetic growth profiling, strain panel (AID 1159580);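 further: tested at 20 µM; growth read once vehicle control cultures reached saturation at 30 °C; 1 = growth at the plate median or of vehicle wells; lower values mean less growth of the strain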
Conditions: S. cerevisiae deletion strains, growth OD

Measured: normalized growth

O=C(O)CCCO
inactive: locus YHR030C, strain SLT2, active compounds read low 1.05 | locus YHR079C, strain IRE1, active compounds read low 1.05 | locus YJL095W, strain BCK1, active compounds read low 1.01 | locus YJR066W, strain TOR1, active compounds read low 0.976 | locus YLR113W, strain HOG1, active compounds read low 1.02 | locus YNL183C, strain NPR1, active compounds read low 0.983 | locus YOR231W, strain MKK1, active compounds read low 1.02 | locus YPL256C, strain CLN2, active compounds read low 1.01
